Measurements from PubChem BioAssay (NCATS).
Inconclusive results are not listed. Entries that show only a call come without a potency. Activity calls are given as the source filed them. The call rests on the fitted dose curve; in most records, active means well fitted inhibition curve with a large enough effect; inconclusive means small, poorly fitted or top-dose-only effect; inactive means no such curve, though single readings can be large or run the other way.

Assay: NS1 protein of Zika virus - qHTS assay to identify small molecule inhibitors in human HEK 293 cells (AID 1347053); further: nearly all actives have a fitted effect of over 55% in size
Conditions: HEK293 ZIKV MR766 infection, NS1 TR-FRET, 24 h; series mostly up to 46.1 µM
Text: National Center for Advancing Translational Sciences [NCATS]
Johns Hopkins University School of Medicine
The non-structural 1 (NS1) protein of zika virus is known to associate with the viral replication complex. This cell-based TR-FRET ZIKV NS-1 assay measures the increased NS-1 protein in human HEK 293 cells after a 24-hour Zika virus infection by a TR-FRET assay readout. A decrease in the Time-resolved fluorescence energy transfer (TR-FRET) signal in this assay by small molecule treatment indicates an inhibitory effect of the small molecule on the expression of Zika virus NS1 correlating with Zika virus replication.
HEK 293 cells were cultured in EMEM (ATCC, Cat. # 30-2003) medium with 10% fetal bovine serum (GE healthcare Life Sciences, Cat. # SH30071.03), and 1% Pen/Strep (Gibco, Cat. # 15140-122). Cells were seeded in the assay plate and incubated at 37 C with 5% CO2 for 20 hours. Compounds were added to cells and incubated for one hour before addition of ZIKV MR766 strain solution to cells (MOI = 0.5). After an incubation at 37 C for 24 hours, the reagent mixture of TR-FRET ZIKV NS1 assay using two anti-ZIKV NS1 antibodies was added to assay plates. The TR-FRET signals in assay plates were measured using an Envision plate reader (PerkinElmer). Data were normalized by using the cell-containing wells without ZIKV as a negative control (0% NS-1) and wells containing ZIKV infected cells as a positive control (100% NS-1 level).
Potency means the concentration at half of the fitted maximal effect.

SMILES	Potency
CCC(CC)(CC(=O)Nc1cccc(/C=C/c2nc(C3CCC3)cs2)c1)C(=O)O	inactive
CC(C)NCC(O)c1ccc2ccccc2c1 (stereo not given)	inactive
O=C(Nc1ncc([N+](=O)[O-])s1)c1cccs1	inactive
COc1ccc(CN(CCN(C)C)c2ncccn2)cc1	inactive
Cc1nc(-c2ccc(Cl)cc2)oc1COC(C)(C)C(=O)O	inactive
O=C(Nc1ccc([N+](=O)[O-])cc1)Nc1ccc([N+](=O)[O-])cc1	inactive
CC(=O)Nc1ccc(OCC(O)CNC(C)C)cc1 (stereo not given)	inactive
Clc1cccc(C(c2ccc3nc[nH]c3c2)n2ccnc2)c1 (stereo not given)	inactive
Cc1c(-c2ccccc2)oc2c(C(=O)OCCN3CCCCC3)cccc2c1=O	inactive
CCOC(=O)[C@H](CCc1ccccc1)N[C@@H](C)C(=O)N1[C@H](C(=O)O)C[C@@H]2CCC[C@@H]21	inactive
CC(=O)Nc1ccc(CC(=O)O)cc1	inactive
CN1CCC[C@@H]1CCO[C@](C)(c1ccccc1)c1ccc(Cl)cc1	inactive
Oc1ccccc1C=NCc1ccccc1	inactive
C[C@]12CCC(=O)C=C1C=C[C@@H]1[C@@H]2CC[C@@]2(C)[C@H]1CC[C@@]21CCC(=O)O1	inactive
COc1ccc(-c2cc(C(F)F)nn2-c2ccc(S(N)(=O)=O)cc2)cc1F	inactive
OC[C@H]1O[C@@H](Oc2ccc(O)cc2)[C@H](O)[C@@H](O)[C@@H]1O	inactive
CN(C)CCC[C@@]1(c2ccc(F)cc2)OCc2cc(C#N)ccc21	inactive
CCN(CC)CCNC(=O)c1cc(Br)c(N)cc1OC	inactive
CC1=C(C(=O)O)N2C(=O)[C@@H](NC(=O)[C@H](N)c3ccccc3)[C@H]2SC1	inactive
CCc1oc2ccccc2c1C(=O)c1cc(Br)c(O)c(Br)c1	inactive

SMILES	Potency
CC(C)(C)CC(C)(C)c1ccc(O)c(-n2nc3ccccc3n2)c1	inactive
Cc1ncc(CO)c(C=O)c1O	inactive
COc1ccc(CCN(C)CCCN2CCc3cc(OC)c(OC)cc3CC2=O)cc1OC	inactive
CCCN(CCc1cccs1)[C@H]1CCc2c(O)cccc2C1	inactive
Nc1nc(-c2ccccc2)c(Br)c(=O)[nH]1	inactive
O=C(CCCN1CC=C(n2c(=O)[nH]c3ccccc32)CC1)c1ccc(F)cc1	inactive
CNCCCCOc1ccccc1Cc1ccccc1	inactive
OC[C@H]1O[C@@H]2O[C@H]3[C@H](O)[C@@H](O)[C@@H](O[C@H]4[C@H](O)[C@@H](O)[C@@H](O[C@H]5[C@H](O)[C@@H](O)[C@@H](O[C@H]6[C@H](O)[C@@H](O)[C@@H](O[C@H]7[C@H](O)[C@@H](O)[C@@H](O[C@H]8[C@H](O)[C@@H](O)[C@@H](O[C@H]1[C@H](O)[C@H]2O)O[C@@H]8CO)O[C@@H]7CO)O[C@@H]6CO)O[C@@H]5CO)O[C@@H]4CO)O[C@@H]3CO	inactive
CC(C)Cn1cnc2c1c(=O)n(C)c(=O)n2C	inactive
N/C(=N\N=C\c1ccc(Cl)cc1)N/N=C/c1ccc(Cl)cc1	inactive
CC[N+](C)(CC)CCOC(=O)C(O)(c1ccccc1)C1CCCCC1 (stereo not given)	inactive
CN(Cc1ccc(C(C)(C)C)cc1)Cc1cccc2ccccc12	inactive
C#C[C@]1(O)CC[C@H]2[C@@H]3CCC4=CC(=O)CC[C@@H]4[C@H]3CC[C@@]21CC	inactive
Cc1ccccc1OCC(O)CO (stereo not given)	inactive
O=[N+]([O-])c1ccc(/C=N\O)o1	inactive
CC(C)[C@@H]1CC[C@@H](C)CC1=O	inactive
CC(C)Cc1ccc(CC(=O)O)cc1	inactive
C[N+]12CCC(CC1)C(OC(=O)C(O)(c1ccccc1)c1ccccc1)C2 (stereo not given)	inactive
CCN1/C(=C/C=C/c2sc3ccccc3[n+]2CC)Sc2ccccc21	3.55 µM (active)
C[N+]1(C)CCC(=C(c2ccccc2)c2ccccc2)CC1	inactive
